Measurements reported in PubChem BioAssay AID1159580 (chemical genetic matrix, 2015).
Values joined by “and” are separate entries in the source; they are usually repeats but may differ in a detail not shown here. Equal entries are not always repeated. Among all 5,500 compounds or so, about 2,000 (36%) were called active. Roughly 18% stayed inconclusive and do not appear here. Rule as the data show it: active = normalized growth mostly below about 0.91 (no sharp cut-off); inconclusive = no clear call, values can overlap the other calls; inactive = mostly above about 0.92. The list shows a part of the results.

Assay: chemical genetic growth profiling, strain panel (AID 1159580);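 also: tested at 20 µM; growth read once vehicle control cultures reached saturation at 30 °C; 1 = growth at the plate median or of vehicle wells; lower values mean less growth of the strain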
Settings: S. cerevisiae deletion strains, growth OD

Measured: normalized growth

C=CCc1ccccc1OCC(O)CNC(C)C (stereo not given)
inactive: locus YAL013W, strain DEP1, active compounds read low 1 and 0.978 | locus YAL021C, strain ccr4, active compounds read low 1 | locus YAL026C, strain drs2, active compounds read low 1 | locus YAL030W, strain snc1, active compounds read low 0.995 | locus YAL040C, strain CLN3, active compounds read low 0.974 | locus YBL061C, strain skt5, active compounds read low 1 | locus YBR009C, strain hhf1, active compounds read low 0.971 | locus YBR021W, strain FUR4, active compounds read low 0.998 | locus YBR023C, strain chs3, active compounds read low 1 | locus YBR171W, strain sec66, active compounds read low 0.99 | locus YBR229C, strain ROT2, active compounds read low 1 | locus YBR231C, strain swc5, active compounds read low 0.987 | locus YBR279W, strain paf1, active compounds read low 1 | locus YCL011C, strain gbp2, active compounds read low 0.998 | locus YCL016C, strain dcc1, active compounds read low 0.993 | locus YCL029C, strain bik1, active compounds read low 1.02 | locus YCL061C, strain MRC1 (second series), active compounds read low 1 | locus YCL061C, strain MRC1, active compounds read low 0.999 | locus YCL069W, strain vba3, active compounds read low 0.994 | locus YCR088W, strain abp1, active compounds read low 0.992 | locus YDL005C, strain med2, active compounds read low 0.995 | locus YDL035C, strain GPR1, active compounds read low 0.991 | locus YDL040C, strain nat1, active compounds read low 0.995 | locus YDL074C, strain BRE1, active compounds read low 1.01 | locus YDL101C, strain DUN1, active compounds read low 1.01 | locus YDL134C, strain PPH21, active compounds read low 1.01 | locus YDL185W, strain tfp1, active compounds read low 1 | locus YDL192W, strain arf1, active compounds read low 1.02 | locus YDR001C, strain nth1, active compounds read low 1 | locus YDR069C, strain doa4, active compounds read low 0.979 | locus YDR101C, strain arx1, active compounds read low 1.01 | locus YDR137W, strain rgp1, active compounds read low 0.998 | locus YDR150W, strain NUM1, active compounds read low 1 and 1.02 | locus YDR159W, strain sac3, active compounds read low 0.993 | locus YDR162C, strain NBP2, active compounds read low 1 | locus YDR195W, strain ref2 0.913 | locus YDR297W, strain sur2, active compounds read low 1 | locus YDR318W, strain mcm21, active compounds read low 1.01 | locus YDR334W, strain swr1, active compounds read low 0.997 | locus YDR335W, strain msn5, active compounds read low 1 | locus YDR363W, strain ESC2, active compounds read low 0.973 | locus YDR388W, active compounds read low 1 | locus YDR392W, strain spt3, active compounds read low 0.86 | locus YDR502C, strain sam2, active compounds read low 1.01 | locus YEL003W, strain gim4, active compounds read low 0.992 | locus YEL037C, strain rad23, active compounds read low 0.997 | locus YEL061C, strain CIN8 (second series), active compounds read low 1 | locus YEL061C, strain CIN8, active compounds read low 1 | locus YER002W, strain NOP16, active compounds read low 0.975 | locus YER015W, strain faa2, active compounds read low 0.995 | locus YER016W, strain bim1, active compounds read low 0.985 | locus YER110C, active compounds read low 1.02 | locus YER111C, strain swi4, active compounds read low 0.986 | locus YER155C, strain BEM2 (second series), active compounds read low 0.968 | locus YER155C, strain BEM2, active compounds read low 0.999 | locus YER167W, strain BCK2, active compounds read low 1 | locus YFR010W, strain ubp6, active compounds read low 1 | locus YGL078C, strain dbp3, active compounds read low 1.01 | locus YGL086W, strain mad1, active compounds read low 1 | locus YGL167C, strain pmr1, active compounds read low 0.998 | locus YGL173C, strain kem1, active compounds read low 0.997 | locus YGL227W, strain vid30, active compounds read low 0.987 | locus YGL240W, strain doc1, active compounds read low 0.983 | locus YGL248W, strain PDE1, active compounds read low 0.998 | locus YGL253W, strain hxk2, active compounds read low 1 | locus YGR078C, strain PAC10, active compounds read low 1.01 | locus YGR135W, strain pre9, active compounds read low 1.02 | locus YGR229C, strain SMI1, active compounds read low 0.974 | locus YGR252W, strain gcn5, active compounds read low 0.98 | locus YHR013C, strain ard1, active compounds read low 0.943 | locus YHR027C, strain rpn1, active compounds read low 1 | locus YHR030C, strain SLT2, active compounds read low 1 and 0.989 | locus YHR079C, strain IRE1 (second series), active compounds read low 1.01 | locus YHR079C, strain IRE1, active compounds read low 0.972 | locus YHR094C, strain hxt1, active compounds read low 1 | locus YHR129C, strain ARP1, active compounds read low 1.01 | locus YHR142W, strain chs7, active compounds read low 1.01 | locus YHR200W, strain rpn10, active compounds read low 1 | locus YIL066C, strain RNR3, active compounds read low 1.01 | locus YIL073C, strain SPO22, active compounds read low 1.06 | locus YIL125W, strain kgd1, active compounds read low 1.01 | locus YIR030C, strain dcg1, active compounds read low 1.02 | locus YJL092W, strain hpr5, active compounds read low 1 | locus YJL095W, strain BCK1 (second series), active compounds read low 0.995 | locus YJL095W, strain BCK1, active compounds read low 1.02 and 0.978 | locus YJL115W, strain asf1, active compounds read low 1 | locus YJL129C, strain trk1, active compounds read low 0.998 | locus YJL134W, strain LCB3, active compounds read low 0.997 | locus YJL154C, strain vps35, active compounds read low 0.99 | locus YJL164C, strain tpk1, active compounds read low 1.01 | locus YJL166W, strain qcr8, active compounds read low 1 | locus YJL168C, strain set2, active compounds read low 1.01 | locus YJL187C, strain SWE1 (second series), active compounds read low 1.02 | locus YJL187C, strain SWE1, active compounds read low 1.01 | locus YJR043C, strain POL32, active compounds read low 1
